Experimental data reported in PubChem BioAssay (EPA / NIEHS).
Results filed as inconclusive are left out. Active and inactive are the calls of the source. Rule for the calls, unless noted: active = hit-call score of the fitted dose curve at least 0.9, where 1 is the maximum; inactive = score below 0.9.

What was measured:
[1] = target: Myc proto-oncogene protein (Homo sapiens) (UniProt P01106); experiment: ATG_Myc_CIS: Attagene CIS-FACTORIAL HepG2 Assay for human Myelocytomatosis (Myc) Proto-Oncogene Transcription Factor (AID 2282990); settings: HepG2, Attagene cis-reporter transcription factor activity; actives raise or lower the signal
Sequence of Myc proto-oncogene protein (Homo sapiens) (P01106 whole entry, looked up): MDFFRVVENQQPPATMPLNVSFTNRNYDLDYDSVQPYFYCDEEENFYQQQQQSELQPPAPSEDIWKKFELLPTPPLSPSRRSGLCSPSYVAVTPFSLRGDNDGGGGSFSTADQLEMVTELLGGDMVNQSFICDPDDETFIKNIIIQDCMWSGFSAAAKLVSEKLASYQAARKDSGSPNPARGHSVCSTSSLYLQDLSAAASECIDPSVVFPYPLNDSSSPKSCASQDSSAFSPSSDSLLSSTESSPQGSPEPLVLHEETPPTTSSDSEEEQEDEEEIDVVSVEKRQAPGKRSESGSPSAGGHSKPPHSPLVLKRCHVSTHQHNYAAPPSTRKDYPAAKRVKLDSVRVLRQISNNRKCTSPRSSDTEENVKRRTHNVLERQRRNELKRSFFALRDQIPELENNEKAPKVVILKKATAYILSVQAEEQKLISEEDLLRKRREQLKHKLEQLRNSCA
Outline: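 Transiently transfected HepG2 cells bearing cis-promoter reporter units for endogenous transcription factors; 24 h exposure. Reporter mRNA measured by RT-PCR, 6-FAM primer extension, HpaI cut and capillary electrophoresis; bidirectional fit relative to DMSO.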

[2] = ATG_NF_kB_CIS: Attagene CIS-FACTORIAL HepG2 Assay for human Nuclear Factor Kappa B (NF-kB) (AID 2282991); settings: HepG2 Attagene cis-factorial NF-kB reporter mRNA; actives raise or lower the signal
Outline: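 HepG2, transient multi-reporter transfection, cis promoter elements (endogenous TFs). 24 h exposure. Total RNA → RT → PCR → 6-FAM label → HpaI → CE. Gain/loss vs DMSO.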

[3] = ATG_NRF2_ARE_CIS: Attagene CIS-FACTORIAL HepG2 Assay for human Nuclear Factor Erythroid 2 Related Factor 2 (NFR2) response to Antioxidant Response Elements (ARE) (AID 2282992); settings: HepG2 Attagene ARE/NRF2 reporter, transcription factor activity; actives raise or lower the signal;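 for AC50: reporter mRNA level measured by RT-PCR and capillary electrophoresis fluorescence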
Outline: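 Readout: reporter mRNA quantified by RT-PCR plus FAM-labelled primer extension, HpaI digestion and capillary electrophoresis, 24 h after dosing transfected HepG2 cells. Gain or loss of signal is fitted bidirectionally against DMSO baseline.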

[4] = target: Cellular tumor antigen p53 (Homo sapiens) (UniProt P04637); experiment: ATG_p53_CIS: Attagene CIS-FACTORIAL HepG2 Assay for human p53 Transcription Factor (AID 2282994); settings: HepG2 p53 cis-element reporter, Attagene mRNA; actives raise or lower the signal
Sequence of Cellular tumor antigen p53 (Homo sapiens) (P04637 whole entry, looked up): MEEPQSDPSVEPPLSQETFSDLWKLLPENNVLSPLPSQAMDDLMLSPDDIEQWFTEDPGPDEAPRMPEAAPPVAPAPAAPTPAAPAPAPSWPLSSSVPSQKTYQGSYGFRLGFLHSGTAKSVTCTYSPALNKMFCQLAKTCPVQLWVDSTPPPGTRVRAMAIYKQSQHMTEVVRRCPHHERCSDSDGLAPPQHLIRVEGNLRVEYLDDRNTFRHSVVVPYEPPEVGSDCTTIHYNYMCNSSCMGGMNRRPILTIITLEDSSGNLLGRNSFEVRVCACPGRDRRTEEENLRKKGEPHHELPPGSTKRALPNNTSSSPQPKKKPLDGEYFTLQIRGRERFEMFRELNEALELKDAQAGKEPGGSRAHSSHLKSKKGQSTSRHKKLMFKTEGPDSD
Outline: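 Read-out: reporter mRNA by RT-PCR plus capillary electrophoresis with fluorescence detection. Human HepG2 liver cells carried transfected multi-reporter cis-element constructs, dosed 24 h. Gain or loss of signal fitted bidirectionally against DMSO control.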

[5] = BSK_3C_TissueFactor: BioMAP Diversity Plus: 3C Assay for Tissue Factor Biomarker Activity (AID 2282997); settings: BioMAP 3C HUVEC, tissue factor biomarker readout; actives raise or lower the signal
Outline: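 After a 24 h chemical exposure of primary human umbilical vein endothelial cells, Tissue Factor levels were quantified by ELISA.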

[6] = BSK_3C_uPAR: BioMAP Diversity Plus: 3C Assay for Urokinase-type plasminogen activator receptor (uPAR) Biomarker Activity (AID 2282998); settings: BioMAP 3C HUVEC, uPAR biomarker ELISA; actives raise or lower the signal
Outline: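 In this endothelial cell-based assay, human umbilical vein primary cells were treated with chemicals and harvested at 24 h. uPAR was quantified using ELISA, with gains or losses fitted relative to DMSO controls.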

[7] = BSK_3C_VCAM1: BioMAP Diversity Plus: 3C Assay for Vascular cell adhesion molecule 1 (VCAM1) Biomarker Activity (AID 2282999); settings: BioMAP 3C HUVEC, VCAM1 ELISA, cytokine-stimulated; actives raise or lower the signal
Outline: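 HUVEC primary cells, 24 h compound exposure; VCAM-1 by ELISA; gain/loss of signal fitted bidirectionally vs DMSO baseline.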

[8] = BSK_4H_Eotaxin3: BioMAP Diversity Plus: 4H Assay for Eotaxin 3 Biomarker Activity (AID 2283000); settings: primary human endothelial cells (HUVEC); actives raise or lower the signal;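 note: CCL26 protein level quantified by ELISA in parallel with SRB cytotoxicity check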
Outline: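 Chemicals were added to human umbilical vein endothelium cultures, and Eotaxin-3 was quantified by ELISA at 24 h. Values were derived by bidirectional fitting with DMSO serving as negative control and activity baseline.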

[9] = target: human Peroxisome Proliferator-activated Receptor delta (PPARd), PPARD (gene 5467) (UniProt Q03181); experiment: ATG_PPARd_TRANS: Attagene TRANS-FACTORIAL HepG2 Assay for human Peroxisome Proliferator-activated Receptor delta (PPARd) (AID 2283002; active = hit-call score of the fitted dose curve at least 0.9, where 1 is the maximum)
Sequence of human Peroxisome Proliferator-activated Receptor delta (PPARd), PPARD (gene 5467) (Q03181 whole entry, looked up, the tested form may be a part): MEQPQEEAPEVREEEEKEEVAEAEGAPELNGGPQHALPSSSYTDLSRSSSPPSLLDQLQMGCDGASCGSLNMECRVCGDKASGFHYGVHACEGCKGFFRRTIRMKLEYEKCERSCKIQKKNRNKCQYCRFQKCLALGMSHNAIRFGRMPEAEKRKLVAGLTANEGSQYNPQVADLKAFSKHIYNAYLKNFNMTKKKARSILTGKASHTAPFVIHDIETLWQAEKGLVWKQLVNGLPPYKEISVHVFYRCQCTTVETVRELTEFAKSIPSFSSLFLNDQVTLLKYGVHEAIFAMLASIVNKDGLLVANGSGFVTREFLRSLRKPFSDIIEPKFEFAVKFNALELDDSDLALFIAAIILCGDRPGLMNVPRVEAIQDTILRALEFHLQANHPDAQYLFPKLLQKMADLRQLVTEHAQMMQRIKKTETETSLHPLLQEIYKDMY
Outline: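 HepG2 cells transiently transfected with GAL4-UAS multiplexed reporter units driven by exogenous chimeric NR-GAL4 proteins; 24 h compound exposure. Reporter mRNA measured by RT-PCR, 6-FAM primer extension, HpaI digestion and capillary electrophoresis; gain of signal fitted relative to DMSO.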

[10] = read-out: Intercellular Adhesion Molecule 1 (ICAM1), ICAM1 (gene 3383); experiment: BSK_3C_ICAM1: BioMAP Diversity Plus: 3C Assay for Intercellular Adhesion Molecule 1 (ICAM1) Biomarker Activity (AID 2283003); settings: primary human endothelial cells (HUVEC); actives raise or lower the signal
Outline: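 Using DMSO as baseline, bidirectional curve fitting was applied to ICAM-1 ELISA signals from HUVEC in the 3C system, measured 24 h after compound addition.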

[11] = target: human Retinoic Acid Receptor beta (RARb), RARB (gene 5915) (UniProt P10826); experiment: ATG_RARb_TRANS: Attagene TRANS-FACTORIAL HepG2 Assay for human Retinoic Acid Receptor beta (AID 2283004; active = hit-call score of the fitted dose curve at least 0.9, where 1 is the maximum)
Outline: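 Transient transfection of HepG2 with multiple reporter units → chemical dosing, 24 h → total RNA isolation → RT with oligo(dT) → reporter-specific PCR, 6-FAM primer extension, HpaI digest → capillary electrophoresis. Positive direction vs DMSO control.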

[12] = BSK_3C_Proliferation: Cell Proliferation Assessment in the BioMAP Diversity Plus: 3C Assay (AID 2283006); settings: primary human endothelial cells (HUVEC);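 for AC50: potency may reflect either rise or fall in cell number versus DMSO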
Outline: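 Measured here: sulforhodamine B (0.1%) staining of TCA-fixed sub-confluent umbilical vein endothelial cultures 48 h post-dosing, absorbance 560 nm. DMSO served as negative control and baseline; both signal gain and loss were modelled.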

[13] = target: Peroxisome proliferator-activated receptor gamma (Homo sapiens) (UniProt P37231); experiment: ATG_PPARg_TRANS: Attagene TRANS-FACTORIAL HepG2 Assay for human Peroxisome Proliferator-activated Receptor-gamma (PPARg) (AID 2283007; active = hit-call score of the fitted dose curve at least 0.9, where 1 is the maximum)
Sequence of Peroxisome proliferator-activated receptor gamma (Homo sapiens) (P37231 whole entry, looked up): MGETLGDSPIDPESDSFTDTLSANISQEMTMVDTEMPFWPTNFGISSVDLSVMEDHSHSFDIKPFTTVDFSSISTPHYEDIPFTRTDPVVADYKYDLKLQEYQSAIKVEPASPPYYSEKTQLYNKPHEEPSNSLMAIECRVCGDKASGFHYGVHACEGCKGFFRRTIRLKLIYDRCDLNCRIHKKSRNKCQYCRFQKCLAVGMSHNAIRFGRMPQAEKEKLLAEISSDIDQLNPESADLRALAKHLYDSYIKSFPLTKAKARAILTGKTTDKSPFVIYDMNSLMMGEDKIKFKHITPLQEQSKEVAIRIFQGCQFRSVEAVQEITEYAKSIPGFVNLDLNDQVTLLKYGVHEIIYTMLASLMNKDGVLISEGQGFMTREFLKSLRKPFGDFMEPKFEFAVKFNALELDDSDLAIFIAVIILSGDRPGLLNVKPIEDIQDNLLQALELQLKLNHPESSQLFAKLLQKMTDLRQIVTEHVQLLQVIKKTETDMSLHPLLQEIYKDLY
Outline: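 Multiplexed reporter transcription units in HepG2, 24 h dosing, reporter transcripts quantified by fluorescent RT-PCR and capillary electrophoresis. Increase over DMSO scored.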

[14] = target: Nuclear receptor subfamily 1 group I member 2 (Homo sapiens) (UniProt O75469); experiment: ATG_PXR_TRANS: Attagene TRANS-FACTORIAL HepG2 Assay for human Pregnane X Receptor (PXR) (AID 2283008; active = hit-call score of the fitted dose curve at least 0.9, where 1 is the maximum)
Sequence of Nuclear receptor subfamily 1 group I member 2 (Homo sapiens) (O75469 whole entry, looked up, the tested form may be a part): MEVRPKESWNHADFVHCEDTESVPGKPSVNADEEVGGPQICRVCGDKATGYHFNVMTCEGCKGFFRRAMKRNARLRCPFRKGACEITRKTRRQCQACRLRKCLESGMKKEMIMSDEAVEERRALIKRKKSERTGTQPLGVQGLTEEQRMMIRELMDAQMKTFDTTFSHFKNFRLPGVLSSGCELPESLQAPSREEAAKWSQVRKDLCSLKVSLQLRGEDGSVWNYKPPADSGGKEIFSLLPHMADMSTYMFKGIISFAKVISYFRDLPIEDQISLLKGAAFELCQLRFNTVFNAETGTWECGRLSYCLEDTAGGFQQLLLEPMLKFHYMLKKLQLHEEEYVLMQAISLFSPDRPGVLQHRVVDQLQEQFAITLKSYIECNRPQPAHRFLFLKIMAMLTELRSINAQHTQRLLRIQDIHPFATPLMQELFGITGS
Outline: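 Trans-factorial format: exogenous NR-Gal4 fusion activity, not endogenous factor, in transfected human HepG2 liver cells. After 24 h dosing, RNA isolated, reverse-transcribed, amplified and resolved by capillary electrophoresis; induction scored versus DMSO.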

[15] = target: human RAR-related Orphan Receptor gamma (RORg), RORC (gene 6097) (UniProt P51449); experiment: ATG_RORg_TRANS: Attagene TRANS-FACTORIAL HepG2 Assay for human RAR-related Orphan Receptor gamma (RORg) (AID 2283011; active = hit-call score of the fitted dose curve at least 0.9, where 1 is the maximum)
Sequence of human RAR-related Orphan Receptor gamma (RORg), RORC (gene 6097) (P51449 whole entry, looked up, the tested form may be a part): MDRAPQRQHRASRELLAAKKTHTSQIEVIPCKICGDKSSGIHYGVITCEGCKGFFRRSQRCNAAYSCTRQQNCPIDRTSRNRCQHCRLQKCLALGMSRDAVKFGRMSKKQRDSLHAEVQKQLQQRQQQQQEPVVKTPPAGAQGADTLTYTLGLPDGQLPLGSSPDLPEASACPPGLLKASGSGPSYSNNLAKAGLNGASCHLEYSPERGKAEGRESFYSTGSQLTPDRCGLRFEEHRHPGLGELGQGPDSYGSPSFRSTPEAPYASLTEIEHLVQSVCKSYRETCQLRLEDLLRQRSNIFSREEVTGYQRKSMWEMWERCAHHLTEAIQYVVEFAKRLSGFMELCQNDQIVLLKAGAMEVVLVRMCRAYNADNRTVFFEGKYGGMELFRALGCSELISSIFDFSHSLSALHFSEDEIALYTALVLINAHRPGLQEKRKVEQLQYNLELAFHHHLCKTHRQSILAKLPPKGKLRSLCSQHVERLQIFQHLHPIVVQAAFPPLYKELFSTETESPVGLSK
Outline: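 First, HepG2 liver cells were transfected with GAL4-UAS-driven reporter constructs and the RORg-Gal4 fusion. Next, they were treated with chemical for 24 h. Finally, reporter mRNA was quantified by RT-PCR and capillary electrophoresis, with upward activity fitted against DMSO.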

[16] = target: human Peroxisome Proliferator-activated Receptor alpha (PPARa), PPARA (gene 5465) (UniProt Q07869); experiment: ATG_PPARa_TRANS: Attagene TRANS-FACTORIAL HepG2 Assay for human Peroxisome Proliferator-activated Receptor alpha (PPARa) (AID 2283001; active = hit-call score of the fitted dose curve at least 0.9, where 1 is the maximum)
Sequence of human Peroxisome Proliferator-activated Receptor alpha (PPARa), PPARA (gene 5465) (Q07869 whole entry, looked up, the tested form may be a part): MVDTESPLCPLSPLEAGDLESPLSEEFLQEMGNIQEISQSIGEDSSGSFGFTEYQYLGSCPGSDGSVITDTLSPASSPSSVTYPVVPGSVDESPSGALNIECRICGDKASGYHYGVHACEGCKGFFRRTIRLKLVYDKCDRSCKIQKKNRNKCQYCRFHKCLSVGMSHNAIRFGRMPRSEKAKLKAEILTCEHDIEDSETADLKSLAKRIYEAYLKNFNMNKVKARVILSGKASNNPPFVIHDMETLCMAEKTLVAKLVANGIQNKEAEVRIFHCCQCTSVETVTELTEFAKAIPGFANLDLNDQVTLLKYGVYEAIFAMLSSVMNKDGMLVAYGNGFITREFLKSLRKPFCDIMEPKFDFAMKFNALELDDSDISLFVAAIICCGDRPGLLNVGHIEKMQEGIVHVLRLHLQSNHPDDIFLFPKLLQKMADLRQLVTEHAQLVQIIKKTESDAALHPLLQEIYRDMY
Outline: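 Transient HepG2 transfection, GAL4-UAS reporters, NR-Gal4 chimeras; 24 h compound exposure. Readout: reporter transcripts by RT-PCR, 6-FAM primer extension, HpaI digest, capillary electrophoresis. Positive direction vs DMSO baseline.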

[17] = target: Retinoic acid receptor alpha (Homo sapiens) (UniProt P10276); experiment: ATG_RARa_TRANS: Attagene TRANS-FACTORIAL HepG2 Assay for human Retinoic Acid Receptor alpha (RARa) (AID 2283005; active = hit-call score of the fitted dose curve at least 0.9, where 1 is the maximum)
Sequence of Retinoic acid receptor alpha (Homo sapiens) (P10276 whole entry, looked up, the tested form may be a part): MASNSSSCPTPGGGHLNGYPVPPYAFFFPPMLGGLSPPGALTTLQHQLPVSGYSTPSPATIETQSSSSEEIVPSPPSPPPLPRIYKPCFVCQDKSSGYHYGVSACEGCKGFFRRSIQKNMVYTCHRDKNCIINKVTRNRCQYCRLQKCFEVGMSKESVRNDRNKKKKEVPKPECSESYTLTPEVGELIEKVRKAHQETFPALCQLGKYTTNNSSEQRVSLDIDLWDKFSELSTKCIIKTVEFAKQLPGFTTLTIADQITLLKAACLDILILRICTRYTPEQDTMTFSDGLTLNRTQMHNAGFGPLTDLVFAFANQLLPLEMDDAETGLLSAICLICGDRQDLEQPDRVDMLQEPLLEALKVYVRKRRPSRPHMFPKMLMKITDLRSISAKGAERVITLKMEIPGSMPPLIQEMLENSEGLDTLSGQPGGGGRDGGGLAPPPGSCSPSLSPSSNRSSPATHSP
Outline: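 HepG2 transiently transfected with multiplex GAL4-UAS reporter units including a human RARa–GAL4 chimera; 24 h compound exposure. Reporter mRNA quantified by RT-PCR, 6-FAM labeling and capillary electrophoresis; gain of signal versus DMSO.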

[18] = target: human Retinoic Acid Receptor gamma (RARg), RARG (gene 5916) (UniProt P13631); experiment: ATG_RARg_TRANS: Attagene TRANS-FACTORIAL HepG2 Assay for human Retinoic Acid Receptor gamma (RARg) (AID 2283009; active = hit-call score of the fitted dose curve at least 0.9, where 1 is the maximum)
Sequence of human Retinoic Acid Receptor gamma (RARg), RARG (gene 5916) (P13631 whole entry, looked up, the tested form may be a part): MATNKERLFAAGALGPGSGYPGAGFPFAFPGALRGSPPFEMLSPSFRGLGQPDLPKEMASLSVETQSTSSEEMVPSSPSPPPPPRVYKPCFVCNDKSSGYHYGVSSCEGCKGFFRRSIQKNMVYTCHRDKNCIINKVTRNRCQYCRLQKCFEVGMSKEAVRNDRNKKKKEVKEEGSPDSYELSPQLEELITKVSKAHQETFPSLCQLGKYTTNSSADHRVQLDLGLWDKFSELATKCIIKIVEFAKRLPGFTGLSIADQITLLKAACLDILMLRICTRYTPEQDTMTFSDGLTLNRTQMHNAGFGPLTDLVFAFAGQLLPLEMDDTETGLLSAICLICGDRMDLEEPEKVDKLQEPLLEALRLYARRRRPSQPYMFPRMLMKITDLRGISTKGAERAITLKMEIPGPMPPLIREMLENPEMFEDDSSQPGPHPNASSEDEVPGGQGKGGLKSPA
Outline: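 Gain-of-signal relative to DMSO is reported from fluorescent capillary electrophoresis of RT-PCR reporter products. These came from HepG2 cells expressing transfected RARg-GAL4 chimeras with UAS reporters, harvested 24 h after dosing.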

[19] = ATG_Oct_MLP_CIS: Attagene CIS-FACTORIAL HepG2 Assay for human Octamer-Binding Transcription Factor (Oct) (AID 2282993); settings: HepG2 Attagene cis-factorial Oct reporter, mRNA; actives raise or lower the signal
Outline: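 Using HepG2 cells bearing transfected cis-reporter constructs, mRNA induction was read after 24 h by fluorescent RT-PCR and capillary electrophoresis, with DMSO defining baseline for gain- or loss-of-signal fits.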

[20] = target: human RAR-related Orphan Receptor beta (RORb), RORB (gene 6096) (UniProt Q92753); experiment: ATG_RORb_TRANS: Attagene TRANS-FACTORIAL HepG2 Assay for human RAR-related Orphan Receptor beta (RORb) (AID 2283010; active = hit-call score of the fitted dose curve at least 0.9, where 1 is the maximum)
Sequence of human RAR-related Orphan Receptor beta (RORb), RORB (gene 6096) (Q92753 whole entry, looked up, the tested form may be a part): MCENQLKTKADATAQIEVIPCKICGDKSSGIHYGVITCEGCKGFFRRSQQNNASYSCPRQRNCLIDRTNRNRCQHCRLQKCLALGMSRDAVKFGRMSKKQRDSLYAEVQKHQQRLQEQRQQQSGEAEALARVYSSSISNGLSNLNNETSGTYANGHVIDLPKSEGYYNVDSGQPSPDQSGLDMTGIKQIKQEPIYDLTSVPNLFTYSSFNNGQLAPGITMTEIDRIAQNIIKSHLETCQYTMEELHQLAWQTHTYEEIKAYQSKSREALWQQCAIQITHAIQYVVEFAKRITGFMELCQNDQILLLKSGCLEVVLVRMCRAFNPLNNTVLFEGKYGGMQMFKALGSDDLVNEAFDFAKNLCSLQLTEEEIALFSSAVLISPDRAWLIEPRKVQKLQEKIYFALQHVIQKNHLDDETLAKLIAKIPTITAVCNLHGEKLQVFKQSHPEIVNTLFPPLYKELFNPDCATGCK
Outline: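 Multiplexed transcription-factor reporter assay: HepG2 cells transiently carrying NR-Gal4/GAL4-UAS constructs, 24 h treatment, mRNA quantified by RT-PCR plus capillary electrophoresis fluorescence; activity scored as induction over DMSO.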

Measured: AC50

CC(C)c1ccc(C(=O)N=C(N)N)cc1S(C)(=O)=O
not listed: [16] | [17] | [18] | [19] | [20]
inactive: all other assays above

Oc1ccc2c(c1)OC[C@@H](N1CCC(O)(c3ccc(F)cc3)CC1)[C@H]2O
active: [3] 23.4 µM | [13] 16.5 µM | [14] 13.6 µM
not listed: [5] | [11] | [15] | [19] | [20]
inactive: all other assays above

Nc1ccc(S(=O)(=O)c2ccc(N)cc2)cc1
not listed: [5] | [11] | [16] | [17] | [18] | [19] | [20]
inactive: all other assays above

C[Si]1(C)O[Si](C)(C)O[Si](C)(C)O[Si](C)(C)O1
not listed: [5] | [11] | [16] | [17] | [18]
inactive: all other assays above

CCNc1cccc(C)c1
not listed: [5] | [11] | [15] | [19]
inactive: all other assays above

COC(=O)c1ccc(O)cc1
not listed: [9] | [11] | [13] | [15] | [17] | [18] | [19] | [20]
inactive: all other assays above

CCCCCCCCCCCC(=O)OC
active: [12] 20 µM
not listed: [5] | [11] | [15] | [17] | [18] | [19] | [20]
inactive: all other assays above

Cc1nc(C)nc(N2C[C@@H](C)N(c3ccnc([C@@H](C)O)n3)[C@@H](C)C2)n1
active: [6] 12.9 µM | [14] 82.4 µM
inactive: [1] | [2] | [3] | [4] | [5] | [7] | [8] | [10] | [12] | [18]
